This is a sample that favours compounds with a hit; in the whole collection about 1.3% have one here.
EBV gp42 block: blocks Epstein-Barr virus glycoprotein 42 binding; Q1HVG2; Fluorescence polarization binding assay, mP read-out; inhibition, % (tested at 21.74 µM); 220,000 tested, 0.42% active; in the data active = inhibition above about 50%
Target sequence (Q1HVG2 whole entry, looked up): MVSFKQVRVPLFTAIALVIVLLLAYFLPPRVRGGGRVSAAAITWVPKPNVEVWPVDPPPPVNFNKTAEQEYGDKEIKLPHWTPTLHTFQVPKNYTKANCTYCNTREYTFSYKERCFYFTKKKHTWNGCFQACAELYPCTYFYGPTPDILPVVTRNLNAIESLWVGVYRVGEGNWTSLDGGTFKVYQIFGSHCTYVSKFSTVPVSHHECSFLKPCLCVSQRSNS
MEX-5 binding: C. elegans MEX-5 TCR-2 RNA binding activity. activity score (negative = inhibition of binding), % at 10 µM. Q9XUB2. MEX-5/FITC-TCR2 RNA binding, fluorescence polarization; stronger effect = lower value. 300,000 tested, 0.38% active;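 active = inhibition past about -25% in most replicates, and total fluorescence under double the plate's negative control median, limit read from the data; inconclusive = replicates evenly split on the limit, or fluorescence at least double controls; inactive = too little inhibition in most replicates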;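 note: 0% = DMSO and -100% = 5 µM competing unlabeled TCR2 RNA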
MCL1-BIM inh: MCL1-BIM-BH3 interaction inhibition (human) | inhibition, % at 10.9 µM | AID 2057 | GST-MCL1 / FITC-Bim-BH3 fluorescence polarization | Q07820 | 320,000 tested, 0.68% active;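 active = inhibition above the mean inhibition of all tested compounds plus 3 SD, set per campaign, cut at about 40% in these data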;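 note: 0% = DMSO wells and 100% = unlabeled Bim-BH3 peptide control; higher means more loss of mP so more displacement of Bim peptide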
Target sequence (Q07820 whole entry, looked up): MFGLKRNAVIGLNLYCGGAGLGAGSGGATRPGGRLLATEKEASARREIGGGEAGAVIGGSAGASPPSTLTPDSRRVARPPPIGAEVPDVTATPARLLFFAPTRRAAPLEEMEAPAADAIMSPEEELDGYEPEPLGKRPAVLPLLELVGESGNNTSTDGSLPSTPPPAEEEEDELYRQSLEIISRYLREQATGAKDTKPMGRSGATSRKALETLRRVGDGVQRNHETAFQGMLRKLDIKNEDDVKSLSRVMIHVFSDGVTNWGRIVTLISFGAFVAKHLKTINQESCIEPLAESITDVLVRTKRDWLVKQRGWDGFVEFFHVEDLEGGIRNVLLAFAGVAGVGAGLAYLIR
GLD-1 RNA inh: GLD-1-TGE RNA interaction inhibition (C. elegans); Q17339; purified GLD-1 + fluorescein TGE RNA, fluorescence polarization; inhibition, % at 5.96 µM; 320,000 tested, 0.44% active; AID 2280;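 active = percent inhibition above a per-plate cutoff, the plate mean of test compounds plus 3 SD, cut at about 30% in these data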;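 note: 0% = DMSO wells with GLD-1 and probe and 100% = wells lacking GLD-1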
Bcl-xL primary: inhibitors of human Bcl-xL | Q07817 | GST-Bcl-xL / FITC-Bim BH3 peptide fluorescence polarization | inhibition, % at 10.9 µM | 320,000 tested, 0.7% active;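 active = inhibition above the mean of all tested compounds plus 3 SD, cutoff set per campaign, cut at about 30% in these data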;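 note: 0% = DMSO wells and 100% = unlabeled Bim-BH3 peptide competitor; inhibitors lower millipolarization by displacing the labeled peptide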
Active calls of the source: *; u = inconclusive; x = no result shown.

SMILES	EBV gp42 block	MEX-5 binding	MCL1-BIM inh	GLD-1 RNA inh	Bcl-xL primary
CN(C)c1ccc(/C=N/NC(=O)c2cnc3ccccc3c2)cc1	76*	-44*	4	-2	7
CCCCc1cn([C@@H](CCCCN)C(=O)N2CCNCC2)nn1	32	-29*	36	25	39*
c1cc(Nc2cccc3nccnc23)c2nccnc2c1	-18	-29*	-13	-14	-7
FC(F)(F)c1ccc(C2Nc3cccc4cccc(c34)N2)cc1	4	x	x	x	x
Cc1cc(-c2ccc(N3CCOCC3)cc2)nc2ccccc12	56*	-4	20	-93	18
CCOC(=O)C1Nc2c(F)cc(C)cc2C2C=CCC12 (stereo unspecified)	x	-4	36	-6	14
C=CC[C@H](CC(=O)N[C@H](CO)Cc1ccccc1)C(=O)N[C@H](COC(=O)[C@H](CC=C)CC(=O)OC(C)(C)C)Cc1c[nH]c2ccccc12	x	x	x	10	x
COc1ccc(OCCCn2cc(/C=C3/C(=N)N4C=C(C)SC4=NC3=O)c3ccccc32)cc1	12	-7	3	5	1
COC(=O)c1scc2c(=O)cc(C(F)(F)F)[nH]c12	41	-15	40	29	35*
Clc1ccc(-c2nnc3sc(-c4ccc(Br)o4)nn23)cc1	-13	x	36	58*	25
CCc1c(C)[nH]c2ccc(OC)cc2c1=S	-30	x	x	x	x
C[C@H](NC(=O)c1nc[nH]c1C(=O)NCC(=O)OCc1ccccc1)c1ccccc1	x	2	4	8	5
N=c1oc2c3c4c(cc2cc1C(=O)Nc1ccccc1)CCCN4CCC3	-67	u	191*	88*	165*
CCOc1ccc(-c2nn(-c3ccccc3)cc2/C=C2\SC(=S)N(C3CCS(=O)(=O)C3)C2=O)cc1 (stereo unspecified)	69*	-31*	3	0	0
C#CCCCCCCC#CCN(C)C	2	-1	9	0	4
CCOc1ccc(C(=O)OCC(=O)NCCCc2ccccc2)cc1	x	0	-1	6	116*
CC(=O)Oc1cc2c3c(c1)/C(=C1/SC(=S)NC1=O)C(=O)N3C(C)(C)C=C2C	9	1	10	9	50*
COc1ccc(S(=O)(=O)NC2CCSc3ccccc32)cc1OC (stereo unspecified)	x	1	9	3	10
CCCNC(=O)c1ccc2c(=O)c(O)c(-c3ccc(F)cc3)[nH]c2c1	-15	-90*	2	8	6
O=C(CN1C(=O)COc2ccccc21)Nc1ccccc1F	x	0	6	6	7
COC/C=C/C1=CC2=CC(=O)C(C)(OC(=O)c3cnc4ccccc4n3)C(=O)C2=CN1CCc1ccccn1 (stereo unspecified)	x	-15	55*	32*	52*
CC1=C(C(=O)NCc2ccccc2)C(c2ccc(C)o2)n2ncnc2N1 (stereo unspecified)	-9	0	42*	30	38*
CCN(CC)c1ccc2cc(C(=O)NNC(=O)c3ccc(S(=O)(=O)N4CCCCC4)cc3)c(=O)oc2c1	174*	u	-14	-21	-9
CC1CN(Cc2c(O)ccc3c2oc(=O)c2ccccc23)CC(C)O1 (stereo unspecified)	-9	-29*	10	-3	18
CSc1nc(O)c(C(c2ccc(F)cc2)c2c(O)nc(SC)[nH]c2=O)c(=O)[nH]1	x	2	8	0	1
SMILES	EBV gp42 block	MEX-5 binding	MCL1-BIM inh	GLD-1 RNA inh	Bcl-xL primary
Cc1ccc(S(=O)(=O)CCNC(=O)Cc2ccc(Cl)cc2)cc1	-3	1	-6	6	1
CCC1c2ccc(C)n2CCN1C(=O)Nc1ccccc1OC (stereo unspecified)	-8	-6	50*	50*	50*
O=C1NC(=S)S/C1=C1\Sc2ccccc2N1CCCS(=O)(=O)O	-15	-1	38	1	29
CC(C)Oc1ccc(OCCSc2nc3ccccc3n2CC(=O)O)cc1	x	2	-21	9	-3
CC(C)Oc1ccc(NC(N)=O)cc1	-2	-1	2	6	0
NC(=O)/C(=C\c1ccco1)NC(=O)c1ccc(Br)o1	x	-6	42*	19	37*
O=C(C1=NN(c2ccccc2)C2C(=O)N(c3cccc(Cl)c3)C(=O)C12)c1ccccc1 (stereo unspecified)	74*	x	14	5	32*
Cc1ccccc1OCC(=O)NNC(=O)C1CC(=O)N(c2ccc3c(c2)OCCO3)C1 (stereo unspecified)	x	x	-5	1	-2
Cc1ccc(NC(=O)C2CCN(C(=O)c3ccc(F)cc3)CC2)nc1	x	2	3	2	8
CCOC(=O)/C=c1\s/c(=C\c2ccccc2C)c(=O)n1CC(=O)NCc1ccc2c(c1)OCO2	-55	-2	-31	-7	-5
CN(C)c1ccc(/C=C2\CCC/C(=C\c3ccccc3)C2=O)cc1	119*	-3	-92	-23	-27
CCN(CCn1cccn1)C(=O)CCc1nnc(-c2ccc3c(c2)OCO3)o1	-14	1	5	3	5
CCCNC(=O)c1ccc(C)c(NC(=O)C2=C(C)OCCS2)c1	x	0	-4	0	-1
O=C(CCC(=O)N1CCN(Cc2ccccc2)CC1)Nc1nnc(C2CCCCC2)s1	x	0	-1	-8	6
Cc1c(Cl)cn2c(=O)cc(CN(C)Cc3nc4ccccc4c(=O)[nH]3)nc2c1Cl	-10	2	8	-1	11
Cc1cccc(N2CCN(C(=O)Cc3cn(C)c4ccccc34)CC2)c1C	38	0	44*	18	48*
Cc1ccc2c(c1)-c1ccccc1S(=O)(=O)N2	x	-1	4	8	5
CCN1CCN(S(=O)(=O)c2ccc(C(=O)Nc3sc4c(c3C(N)=O)CCN(CC)C4)cc2)CC1	x	0	-60	-79	-22
COc1cc(-c2ccc3oc(-c4cccc(C)c4)c(C#CC4(O)CCCCC4)c3c2)cc(OC)c1OC	x	x	x	-3	x
COc1cc2c(c(OC)c1O)C(=O)CO2	-24	1	10	1	5
CSC1=N/C(=C\c2ccccc2F)C(=O)S1	99*	2	7	-4	5
COc1ccccc1NS(=O)(=O)c1cc(NC(=O)COc2ccccc2F)ccc1N1CCOCC1	x	x	x	4	x
Cc1ccc(N/C=C2/Sc3ccccc3NC2=O)cc1	-103	-54*	5	-61	5
Cc1c(NC(=S)SCc2ccccc2)c(=O)n(-c2ccccc2)n1C	-13	-3	14	3	9
O=C(NCCc1ccc(F)cc1)c1cccc2c1C(=O)c1ccc(N3CCC(Cc4ccccc4)CC3)cc1S2(=O)=O	x	x	x	145*	x
CCN1CC=C2C(C#N)=C(N)C(C#N)(C#N)C(c3cc(Cl)ccc3Cl)C2C1 (stereo unspecified)	73*	u	150*	104*	122*
Cc1ccc(/C=C2/Sc3ccc(C(=O)N4CCN(c5ccccn5)CC4)cc3NC2=O)cc1	x	-61*	-12	-5	-6
Cc1ccc(N(CC(=O)N2CCc3ccccc3C2)S(C)(=O)=O)cc1	x	2	6	1	7
CC(C)CCNC(=O)C1CCCN(S(=O)(=O)c2ccc3c(c2)CC(C)N3C(=O)C2CC2)C1 (stereo unspecified)	x	0	-1	7	3
Cn1c(SCC(=O)Nc2ccc3nc(SCC(=O)N4CCCC4)sc3c2)nnc1-c1ccc(N)cc1	88*	x	x	x	x
